# Screen size: about 310,000 compounds; about 14,000 (4.5%) showed an effect of 50% or more. The effect is printed as a negative number. This is one part of a sample in which strong results are shown more often than they occur.
# Target: human ether-à-go-go-related gene (hERG) potassium channel (human, UniProt Q12809)
# Test: primary screen, population patch clamp on CHO cells stably expressing hERG; higher = less effect of the substance
# 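Further: peak tail current of the secondary pulse compared with the same well before compound.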
# Chain of human ether-à-go-go-related gene (hERG) potassium channel (Q12809 whole entry, looked up): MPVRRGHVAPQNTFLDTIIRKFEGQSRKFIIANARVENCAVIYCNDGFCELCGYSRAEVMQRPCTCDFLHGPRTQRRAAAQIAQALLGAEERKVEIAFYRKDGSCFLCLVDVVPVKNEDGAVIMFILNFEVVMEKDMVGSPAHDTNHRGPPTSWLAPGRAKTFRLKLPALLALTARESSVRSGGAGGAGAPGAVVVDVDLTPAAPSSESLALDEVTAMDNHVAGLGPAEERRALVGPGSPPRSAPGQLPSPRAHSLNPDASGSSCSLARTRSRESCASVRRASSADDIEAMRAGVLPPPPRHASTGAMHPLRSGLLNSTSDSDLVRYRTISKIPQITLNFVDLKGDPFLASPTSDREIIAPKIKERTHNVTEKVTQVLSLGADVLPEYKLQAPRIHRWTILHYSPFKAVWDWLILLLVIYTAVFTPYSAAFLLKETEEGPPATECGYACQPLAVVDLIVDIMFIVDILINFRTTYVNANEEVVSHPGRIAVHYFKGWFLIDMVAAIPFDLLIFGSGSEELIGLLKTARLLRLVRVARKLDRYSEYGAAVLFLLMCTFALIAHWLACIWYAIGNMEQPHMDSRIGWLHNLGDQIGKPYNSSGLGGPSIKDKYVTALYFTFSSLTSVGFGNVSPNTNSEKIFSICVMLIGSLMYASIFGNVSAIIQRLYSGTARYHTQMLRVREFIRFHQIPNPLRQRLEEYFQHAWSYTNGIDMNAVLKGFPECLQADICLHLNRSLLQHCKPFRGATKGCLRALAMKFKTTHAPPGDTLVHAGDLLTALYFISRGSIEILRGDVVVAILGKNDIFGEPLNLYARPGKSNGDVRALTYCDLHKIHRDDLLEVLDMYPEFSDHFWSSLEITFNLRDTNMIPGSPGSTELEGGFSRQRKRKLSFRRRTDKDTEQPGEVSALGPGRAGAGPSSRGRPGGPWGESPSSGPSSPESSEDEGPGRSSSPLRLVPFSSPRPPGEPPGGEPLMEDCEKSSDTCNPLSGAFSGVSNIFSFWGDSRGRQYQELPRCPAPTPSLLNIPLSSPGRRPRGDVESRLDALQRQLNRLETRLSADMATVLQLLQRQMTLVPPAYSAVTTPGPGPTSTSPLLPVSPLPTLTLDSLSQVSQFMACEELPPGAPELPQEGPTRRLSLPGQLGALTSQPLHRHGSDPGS
row,SMILES,"hERG current change (%, negative = inhibition) at 10uM [%]"
1,Cc1ccc(-c2nn(-c3ccccc3)cc2CNCc2ccccc2)cc1.Cl,7.42
2,COc1cccc(NC(=O)CN2CCN(S(=O)(=O)c3ccc(F)cc3)CC2)c1,-23.1
3,COc1ccccc1-c1sc2cc3c(cc2c1C#Cc1ccccn1)OCO3,8.78
4,COc1ccccc1-c1coc2c(CN3CCCC(C)C3)c(O)ccc2c1=O (stereo not drawn),-2.44
5,O=C(O)CCCC(=O)Nc1cccc(-c2nc3ccccc3[nH]2)c1,34.1
6,c1cnc2c(SCc3ccc(-c4nnco4)cc3)cccc2c1,1.45
7,O=C(c1ccco1)N1CCN(C(=O)c2cn(-c3ccccc3)nc2-c2ccccc2)CC1,-86.5
8,COc1cc(CNC2CCCCCCC2)c(Br)cc1OCCO.Cl,7
9,CCN(CC(=O)Nc1cc(Cl)ccc1C)C(=O)CCc1nc2ccccc2c(=O)[nH]1,-67.3
10,CSCC(C)N1CCC(N2CCC(C(=O)NCc3ccccn3)CC2)CC1 (stereo not drawn),-9.59
11,Cc1ccc(NC(=S)N2CCC(N(C)CC3CCCO3)CC2)cc1 (stereo not drawn),-4.57
12,COc1ccc(NC(=O)CN2CCN(S(=O)(=O)c3ccc(Cl)cc3)CC2)cc1Cl,-0.308
13,Cc1ccc(-c2nc(CN(C)Cc3ccc4nccnc4c3)c(C)o2)s1,-10.3
14,CC(=O)Nc1ccc(N2CCc3c(C)c(C#N)c4nc5ccccc5n4c32)cc1,8.55
15,Cc1ccc(-c2c(C(=O)NCc3ccccc3)oc(=O)c3ccccc23)cc1,1.98
16,COc1ccc(S(=O)(=O)N2CCCCCC2)cc1C(=O)N(C)Cc1ccccc1F,-53.2
17,COCCCN1C(=O)c2ccc(C(=O)O)cc2C1=O,-0.568
18,FC(F)(F)c1ccccc1CN1CCCC(N2CCN(c3ccccc3)CC2)C1 (stereo not drawn),-0.712
19,CCCCSCCCNC(=O)c1ccc(CS(=O)(=O)c2ccc(OC)cc2)o1,-59.6
20,CCC(=NCCc1ccccc1)c1c(O)[nH]c(=O)[nH]c1=O,10.1
21,CCCCCNC(=O)Cc1ccc(S(=O)(=O)N2CCOCC2)s1,-5.94
22,CCOC(=O)C1CCN(C(=O)COC(=O)COc2ccc(Cl)cc2)CC1,13.3
23,Clc1cccc(CN2CCN(c3nc4nonc4nc3NC3CC3)CC2)c1,-65.4
24,NS(=O)(=O)c1ccc(CCNC(=O)CCCCCNc2nc(=S)[nH]c3ccccc23)cc1,24.4
25,O=C(CN(CC1CCCO1)C(=O)CNS(=O)(=O)c1ccc(F)cc1)NCc1ccccc1 (stereo not drawn),7.27
26,O=C(O)C(=O)O.O=C1CCCN1CN1CCCCC1,0.00358

row,SMILES,"hERG current change (%, negative = inhibition) at 10uM [%]"
1,CCN(C(=O)COC(=O)C1CCN(S(=O)(=O)c2cccs2)CC1)c1ccccc1,22
2,O=C(COc1ccccc1)N1CCN(C(=O)c2cccc(F)c2)CC1,-7.92
3,COc1ccc(C(=O)NC2CCCCC2)cc1OC1CCN(C(C)C)CC1,-69.7
4,COc1ccc2ccc(OCC(=O)N3c4ccccc4NC(=O)CC3C)cc2c1 (stereo not drawn),-21.2
5,O=C(Nc1cccnc1)c1c(O)c2c(n(Cc3ccccc3)c1=O)CCCC2,2.61
6,Cc1ccc(OCC(=O)N2CCC(C)CC2)c([N+](=O)[O-])n1,-7.74
7,COc1ccccc1N1CCN(C(=O)c2cc(=O)c3cc(C)ccc3o2)CC1,-50.7
8,CCOc1ccc(NC(=O)c2cc([N+](=O)[O-])ccc2N2CCOCC2)cc1,-55.5
9,O=c1[nH]c(C2CCCN(S(=O)(=O)c3ccccc3)C2)nc2c1nnn2Cc1ccc(OC(F)(F)F)cc1 (stereo not drawn),26.6
10,CN(C)CCNc1nc2sc3c(c2c(=O)n1-c1ccc(F)cc1)CCCCC3,-33.3
11,CCOC(=O)c1c(C)[nH]c(C(=O)C(C)OC(=O)c2cnc(C)cn2)c1C (stereo not drawn),-0.804
12,CCn1c(=O)c2c(nc3n2CCCN3CCc2ccc(OC)c(OC)c2)n(C)c1=O,-5.18
13,COCCn1c(-c2ccco2)csc1=Nc1cccnc1.Cl,-3.9
14,CC(C)CCNC(=O)c1ccc2c(c1)ncn2C1CCCC1,-54.8
15,O=C(c1cc2c(s1)-c1ccccc1OC2)N1CCCC1,-4.69
16,CSc1cccc(NC(=O)c2cc(S(=O)(=O)N3CCc4ccccc43)cn2C)c1,-12.4
17,CC(=O)c1ccc2c(c1)C1C(Cl)C(Sc3ccccc3[N+](=O)[O-])CC1C(C(=O)O)N2 (stereo not drawn),-20.8
18,CCc1ccc(C(=O)c2cnc3ccc(OC)cc3c2N2CCN(CC)CC2)cc1,-67.7
19,CC(C)(C)N/C=C(\C#N)S(=O)(=O)c1ccc(Br)cc1,-10.5
20,COc1ccc(CCC(=O)Nc2nc(C)c(C(=O)N(C)C)s2)cc1,-2.23
21,O=C(O)CN=C1CC(c2ccccc2)CC(=O)/C1=C(/O)CCCN1C(=O)c2ccccc2C1=O (stereo not drawn),1.09
22,Cc1nn(Cc2ccccc2Cl)c(Cl)c1C(=O)O,8.83
23,O=C(c1cccs1)N(Cc1cccc(F)c1)C1CCS(=O)(=O)C1 (stereo not drawn),-14.9
24,CCOC(=O)c1nn(-c2ccccc2C)c(=O)cc1OCC(=O)N1CCN(c2ccccc2)CC1,-24.6
25,CCCCOc1ccc(CN2CCC(O)CC2)cc1,3.42
